Measured values as given in PubChem BioAssay (Tox21).
Several values for one entry are separate records, joined by “and”; a condition that tells them apart may be missing. Equal values may be shown once. Inconclusive results are not listed. Some structures have more than one record in an assay (separate samples or runs), and their calls can disagree. Activity calls are given as the source filed them. Unless noted, the call rests on the fitted dose curve; in most records, active means well fitted curve in the direction sought with a large enough effect in the repeat runs; inconclusive means weak or mixed curves; inactive means no such curve, though single readings can be large; an effect the other way counts as inactive or inconclusive.

Tests used:
[1] = A CellTox Green Cytotoxicity Assay to monitor cytotoxicity in HepG2 cells - 8 hour (AID 1224890); further: nearly all actives have a fitted effect of over 45% in size
Outline: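 Continuous culture of HepG2 cells with a membrane-impermeant DNA dye; rising fluorescence marks dead cells. Compound exposure lasted up to 40 h at 37 C, with reads every 8 h from 0 h.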

[2] = qHTS assay to identify small molecule antagonists of the estrogen receptor alpha (ER-alpha) signaling pathway using the BG1 cell line in the presence of 0.1 nM 17-beta-estradiol - cell viability counter screen (AID 1259241); further: nearly all actives have a fitted effect of over 40% in size; further: potency means the concentration at half of the fitted maximal effect
Outline: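 Following 5 days in phenol red-free medium with charcoal-stripped serum, VM7Luc4E2 cells received test compounds alongside 0.1 nM 17beta-estradiol (final) at 37C for 22 hr. Live cells were then quantified via protease-substrate fluorescence.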

[3] = qHTS assay to identify small molecule antagonists of the androgen receptor (AR) signaling pathway using the MDA cell line in the presence of 0.5 nM R1881 - cell viability counter screen (AID 1259242); further: nearly all actives have a fitted effect of over 45% in size; further: potency means the concentration at half of the fitted maximal effect
Outline: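 Fluorescence from CellTiter-Fluor, which reports protease activity of live cells, was read 30 min after reagent addition to MDA-kb2 cells that had been incubated 16 hr with compound and 0.5 nM R1881.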

[4] = target: Estrogen receptor (Homo sapiens) (UniProt P03372); assay: qHTS assay to identify small molecule antagonists of the estrogen receptor alpha (ER-alpha) signaling pathway using the BG1 cell line in the presence of 0.1 nM 17-beta-estradiol (AID 1259244); further: nearly all actives have a fitted effect of over 50% in size; further: potency means the concentration at half of the fitted maximal effect
Outline: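 Quantitative high-throughput screen in VM7Luc4E2 cells: compound plus 0.1 nM E2 (final), 22 h, 37C, 5% CO2; ONE-Glo added, 30 min room temperature, luminescence measured.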

[5] = qHTS assay to identify small molecule HDAC inhibitors (AID 1259364); further: nearly all actives have a fitted effect of over 45% in size; further: potency means the concentration at half of the fitted maximal effect
Outline: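 Endogenous HDAC class I/II activity was measured in wild-type HCT-116 cells by HDAC-Glo luminescence after 2 h compound treatment.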

[6] = qHTS assay to identify small molecule HDAC inhibitors - cell viability counter screen (AID 1259365); further: series mostly up to about 92 µM; nearly all actives have a fitted effect of over 50% in size
Outline: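 HCT-116 wild-type, overnight attachment; 2hr drug exposure, 37C; CellTiter-Glo luminescent ATP readout after 30min RT.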

[7] = qHTS assay to identify small molecule agonists of the sonic hedgehog signaling (Shh) pathway - cell viability counter screen (AID 1259366); further: nearly all actives have a fitted effect of over 50% in size
Outline: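 Compounds in DMSO were pin-transferred onto 3T3 Gli1-Luc cells that had settled 4hr; plates then stood 24hr at 37C and 5% CO2. One hour before the end, CellTiter-Fluor was added and fluorescence recorded.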

[8] = qHTS assay to identify small molecule agonists of the sonic hedgehog signaling (Shh) pathway (AID 1259368; calls by dose curve;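 further: NIH/3T3-derived 3T3Gli1-Luc cells carrying a stable Gli1-driven firefly luciferase reporter; series mostly up to about 92 µM; nearly all actives have a fitted effect of over 15% in size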)
Outline: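 Luminescent signal was taken as a measure of Gli1-controlled luciferase expression in stably transfected NIH/3T3-derived cells that had been treated for 24 hr with compounds delivered in DMSO.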

[9] = qHTS assay to identify small molecule antagonists of the sonic hedgehog signaling (Shh) pathway (AID 1259369; calls by dose curve; further: nearly all actives have a fitted effect of over 45% in size; further: potency means the concentration at half of the fitted maximal effect)
Outline: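 Screening used 3T3Gli1-Luc cells at 2,000 per well, compounds delivered in DMSO, and conditioned medium as agonist stimulus; plates incubated 24hr at 37 C and 5% CO2 before a 30min luciferase step.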

[10] = target: Estrogen receptor beta (Homo sapiens) (UniProt Q92731); assay: qHTS assay to identify small molecule agonists of the estrogen receptor beta (ER-beta) signaling pathway (AID 1259377; active means well fitted activation curve with a large enough effect in the signal ratio in the repeat runs, not every such curve was filed as active; the % refers to the signal ratio; further: potency means the concentration at half of the fitted maximal effect)
Outline: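 qHTS in ER-beta-UAS-bla HEK293T cells: 6 hr settling, then 16 hr compound at 37C, then LiveBLAzer substrate 2 h at RT before fluorescence reading.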

[11] = target: Estrogen receptor beta (Homo sapiens) (UniProt Q92731); assay: qHTS assay to identify small molecule antagonists of the estrogen receptor beta (ER-beta) signaling pathway (AID 1259378; active means well fitted inhibition curve with a large enough effect in the signal ratio in the repeat runs, not every such curve was filed as active; the % refers to the signal ratio; further: potency means the concentration at half of the fitted maximal effect)
Outline: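 Antagonist mode: compounds added to beta-lactamase reporter HEK293T ER-beta-UAS cells stimulated with E2 (1nM final), 16 hr at 37C. LiveBLAzer B/G FRET substrate, 2 hours room temperature, fluorescence read-out.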

[12] = qHTS assay to identify small molecule agonists of the estrogen receptor beta (ER-beta) signaling pathway - cell viability counter screen (AID 1259380); further: nearly all actives have a fitted effect of over 30% in size; further: potency means the concentration at half of the fitted maximal effect
Outline: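 Viability of ER-beta-UAS-bla HEK293T cells was determined by CellTiter-Glo luminescence following 16 hr treatment with test compounds at 37C.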

[13] = qHTS assay to identify small molecule antagonists of the estrogen receptor beta (ER-beta) signaling pathway - cell viability counter screen (AID 1259382);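 further: HEK293T cells carrying ER-beta-UAS-bla reporter stimulated with estradiol; series mostly up to about 92 µM; nearly all actives have a fitted effect of over 55% in size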
Outline: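 Tox21 10K library tested in qHTS format on ER-beta-bla HEK293T cells stimulated with 1nM E2; 16 hr treatment at 37C. Same-well CellTiter-Glo luminescence served as the cell viability measure.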

[14] = target: Estrogen receptor (Homo sapiens) (UniProt P03372); assay: qHTS assay to identify small molecule agonists of the estrogen receptor alpha (ER-alpha) signaling pathway in the presence of an antagonist (AID 1259383; calls by dose curve; further: nearly all actives have a fitted effect of over 15% in size; further: potency means the concentration at half of the fitted maximal effect; on activation: top concentration of the series differs between compounds)
Outline: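 In VM7Luc4E2 cells, 4,000 per well, compounds at 15 concentrations were co-incubated 22hr at 37C with 10.0nM final ICI-182,780. Luminescence from the stably transfected 4×ERE-luciferase reporter was recorded 30min after ONE-Glo addition.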

[15] = qHTS assay to identify small molecule agonists or antagonists of the thyroid stimulating hormone receptor (TSHR) signaling pathway - wild type cell line counter screen (AID 1259384; calls by dose curve)
Outline: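 Counter screen in untransfected Hek293: compounds (15-point titration, triplicate) plus phosphodiesterase inhibitor Ro20-1724 added after 18 h plating; 30 min RT. Intracellular cAMP via competitive d2/cryptate immunoassay, 1 h incubation.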

[16] = qHTS assay to identify small molecule antagonists of the sonic hedgehog signaling (Shh) pathway - cell viability counter screen (AID 1259367); further: nearly all actives have a fitted effect of over 55% in size; further: potency means the concentration at half of the fitted maximal effect
Outline: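 Cells: 3T3 Gli1-Luc, 2,000/well, 4 hr pre-incubation. Compounds in DMSO, then conditioned medium. Incubation 24 hr, 37C, 5% CO2. CellTiter-Fluor at 23 hr, 1 hr, fluorescence.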

[17] = qHTS assay to identify small molecule agonists of the androgen receptor (AR) signaling pathway in the presence of an antagonist - cell viability counter screen (AID 1259379); further: nearly all actives have a fitted effect of over 25% in size; further: potency means the concentration at half of the fitted maximal effect
Outline: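 In MDA-kb2 cells (human breast carcinoma, MMTV-luciferase), compounds at 15 concentrations plus 3.0uM nilutamide; 16 hr, 37C, 0% CO2; CellTiter-Fluor fluorescence read for viability.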

[18] = target: Androgen receptor (Homo sapiens) (UniProt P10275); assay: qHTS assay to identify small molecule antagonists of the androgen receptor (AR) signaling pathway using the MDA cell line in the presence of 0.5 nM R1881 (AID 1259243); further: potency means the concentration at half of the fitted maximal effect; nearly all actives have a fitted effect of over 50% in size
Outline: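 Inhibition of R1881 (0.5 nM final) induced reporter signal was measured in human MDA-kb2 cells; note the MMTV promoter also responds to GR. Exposure lasted 16 hr at 37C.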

[19] = target: Androgen receptor (Homo sapiens) (UniProt P10275); assay: qHTS assay to identify small molecule agonists of the androgen receptor (AR) signaling pathway in the presence of an antagonist (AID 1259381; calls by dose curve; further: nearly all actives have a fitted effect of over 15% in size)
Outline: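 Here, 15-concentration compound series were pin-transferred onto MDA-kb2 MMTV-luciferase cells already dosed with nilutamide (3.0uM final). After 16hr at 37C, ONE-Glo was added and luminescence read 30min later at room temperature.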

[20] = qHTS assay to identify small molecule phospholipidosis (PLD) inducers (AID 1259344; active means well fitted curve in the direction sought with a large enough effect; an effect the other way counts as inactive or inconclusive)
Outline: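 Phospholipidosis is scored by imaging LipidTOX-stained pits in HepG2 cells exposed to compound for 24 h at 37 C; pit counts and integrated intensities per well and per cell serve as outputs.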

Measured: Potency

Chain of Androgen receptor (Homo sapiens) (P10275 whole entry, looked up): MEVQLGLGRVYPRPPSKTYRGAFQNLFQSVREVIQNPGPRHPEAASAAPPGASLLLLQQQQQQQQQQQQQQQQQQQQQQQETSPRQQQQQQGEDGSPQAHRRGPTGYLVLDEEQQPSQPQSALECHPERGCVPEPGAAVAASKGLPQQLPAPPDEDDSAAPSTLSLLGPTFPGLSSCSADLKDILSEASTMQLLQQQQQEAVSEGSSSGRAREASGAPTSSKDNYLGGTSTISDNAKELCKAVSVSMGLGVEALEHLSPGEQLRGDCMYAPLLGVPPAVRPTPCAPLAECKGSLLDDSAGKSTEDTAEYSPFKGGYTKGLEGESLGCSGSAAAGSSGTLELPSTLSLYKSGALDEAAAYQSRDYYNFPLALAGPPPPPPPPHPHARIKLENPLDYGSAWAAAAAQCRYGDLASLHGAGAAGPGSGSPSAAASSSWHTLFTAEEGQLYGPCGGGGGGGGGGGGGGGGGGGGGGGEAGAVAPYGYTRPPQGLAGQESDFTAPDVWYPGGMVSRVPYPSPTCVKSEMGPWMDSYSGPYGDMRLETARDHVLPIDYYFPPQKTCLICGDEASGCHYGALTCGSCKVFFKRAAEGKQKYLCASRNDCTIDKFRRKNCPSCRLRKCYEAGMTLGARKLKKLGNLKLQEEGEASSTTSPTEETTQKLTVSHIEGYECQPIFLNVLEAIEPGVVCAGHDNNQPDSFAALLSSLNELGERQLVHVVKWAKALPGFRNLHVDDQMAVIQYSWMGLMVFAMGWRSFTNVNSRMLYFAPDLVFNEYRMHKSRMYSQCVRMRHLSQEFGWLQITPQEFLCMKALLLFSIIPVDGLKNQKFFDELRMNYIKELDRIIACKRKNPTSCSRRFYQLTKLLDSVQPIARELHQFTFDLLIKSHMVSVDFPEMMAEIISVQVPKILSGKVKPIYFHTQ
Chain of Estrogen receptor beta (Homo sapiens) (Q92731 whole entry, looked up): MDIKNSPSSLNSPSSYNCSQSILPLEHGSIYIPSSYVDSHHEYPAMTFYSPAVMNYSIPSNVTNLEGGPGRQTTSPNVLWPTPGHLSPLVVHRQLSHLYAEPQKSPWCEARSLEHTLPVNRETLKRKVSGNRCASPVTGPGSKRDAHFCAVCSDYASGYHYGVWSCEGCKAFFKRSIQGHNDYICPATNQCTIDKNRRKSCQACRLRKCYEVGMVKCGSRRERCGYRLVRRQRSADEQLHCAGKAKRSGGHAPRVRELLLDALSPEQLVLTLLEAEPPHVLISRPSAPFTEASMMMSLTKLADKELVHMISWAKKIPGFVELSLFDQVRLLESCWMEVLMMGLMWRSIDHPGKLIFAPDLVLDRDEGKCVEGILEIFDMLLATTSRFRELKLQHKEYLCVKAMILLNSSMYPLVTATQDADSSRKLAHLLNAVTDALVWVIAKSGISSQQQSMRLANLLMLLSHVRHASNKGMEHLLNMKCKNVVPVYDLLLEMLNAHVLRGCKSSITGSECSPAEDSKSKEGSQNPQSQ
Chain of Estrogen receptor (Homo sapiens) (P03372 whole entry, looked up): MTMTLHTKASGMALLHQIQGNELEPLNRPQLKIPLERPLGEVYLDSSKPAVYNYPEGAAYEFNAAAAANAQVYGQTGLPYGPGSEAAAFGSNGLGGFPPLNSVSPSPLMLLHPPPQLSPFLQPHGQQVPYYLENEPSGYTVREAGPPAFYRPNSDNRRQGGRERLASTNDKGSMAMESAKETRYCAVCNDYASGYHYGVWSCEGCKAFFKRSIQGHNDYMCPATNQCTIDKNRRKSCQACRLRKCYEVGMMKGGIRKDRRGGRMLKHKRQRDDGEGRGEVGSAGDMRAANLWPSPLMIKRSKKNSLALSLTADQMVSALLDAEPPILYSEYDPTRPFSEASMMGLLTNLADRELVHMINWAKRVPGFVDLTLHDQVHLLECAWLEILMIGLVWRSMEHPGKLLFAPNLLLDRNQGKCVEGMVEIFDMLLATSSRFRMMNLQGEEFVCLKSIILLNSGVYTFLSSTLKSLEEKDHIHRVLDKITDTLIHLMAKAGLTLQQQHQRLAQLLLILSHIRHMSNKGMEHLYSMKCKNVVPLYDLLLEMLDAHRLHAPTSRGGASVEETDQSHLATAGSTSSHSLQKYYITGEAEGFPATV

CC(C)C(=O)OCC(C)(C)C(OC(=O)C(C)C)C(C)C (stereo not drawn)
inactive and 27.3 µM (active): [10] | [14]
not listed: [16] | [17] | [18] | [19] | [20]
inactive: all other assays above

CNC(=O)N(C)c1nnc(C(C)(C)C)s1
active: [5] 27.3 µM
not listed: [18] | [19] | [20]
inactive: all other assays above

CCN(N=O)C(N)=O
not listed: [5] | [18] | [19] | [20]
inactive: all other assays above

CC(C)c1ccc(CO)cc1
not listed: [10] | [11] | [17] | [18] | [19] | [20]
inactive: all other assays above

Nc1ccc(-c2ccccc2)cc1
active: [14] 8.87 µM and 9.69 µM
17.7 µM (active) and inactive: [9]
19.9 µM (active) and inactive: [12]
not listed: [5] | [10] | [17] | [18] | [19] | [20]
inactive: all other assays above

O=[N+]([O-])c1ccc(O)c([N+](=O)[O-])c1
active: [2] 30.8 µM and 27.3 µM | [3] 24.4 µM and 27.3 µM | [18] 30.8 µM and 54.5 µM | [4] 48.8 µM and 48.6 µM | [5] 30.8 µM and 27.3 µM | [16] 48.8 µM | [9] 30.8 µM and 30.6 µM | [17] 48.8 µM and 48.6 µM
not listed: [7] | [20]
inactive: all other assays above

CCN(CC)C(=O)SCc1ccc(Cl)cc1
not listed: [10] | [11] | [17] | [18] | [19] | [20]
inactive: all other assays above

O=c1oc2ccccc2c(O)c1C(CC(O)c1ccc(-c2ccc(Br)cc2)cc1)c1ccccc1 (stereo not drawn)
active: [11] 23 µM
not listed: [5] | [15] | [17] | [18] | [19]
inactive: all other assays above
